Results from PubChem BioAssay AID2283166 (EPA ToxCast).
Results filed as inconclusive are left out. Calls of active or inactive are those of the source. Rule for the calls: active = hit-call score of the fitted dose curve at least 0.9, where 1 is the maximum; inconclusive = response in the unintended direction; inactive = score below 0.9.

biological target: human Interleukin-1 Receptor-Associated Kinase 4 (IRAK4), IRAK4 (gene 51135) (UniProt Q9NWZ3); assay: NVS_ENZ_hIRAK4: NovaScreen (NVS) Enzymatic Assay for human Interleukin-1 Receptor-Associated Kinase 4 (IRAK4)
Description: NVS_ENZ_hIRAK4 is a biochemical, single-readout assay that uses extracted gene-proteins in a cell-free assay. Measurements were taken 1 hour after chemical dosing in a 384-well plate.NVS_ENZ_hIRAK4 is one of one assay component(s) measured or calculated from the NVS_ENZ_hIRAK4 assay. It is designed to make measurements of enzyme activity, a form of enzyme reporter, as detected with fluorescence intensity signals by Fluorescence and electrophoretic mobility shift technology.Data from the assay component NVS_ENZ_hIRAK4 was analyzed into 1 assay endpoint. This assay endpoint, NVS_ENZ_hIRAK4, was analyzed in the positive analysis fitting direction relative to DMSO as the negative control and baseline of activity. Using a type of enzyme reporter, loss-of-signal activity can be used to understand changes in the enzymatic activity as they relate to the gene IRAK4. Furthermore, this assay endpoint can be referred to as a primary readout, because this assay has produced […] where this one serves a enzymatic activity function. To generalize the intended target to other relatable targets, this assay endpoint is annotated to the kinase intended target family, where the subfamily is […].
Binding assays used specific radioligands (tritiated, iodinated) with non-radioactive competitive displacement ligands in agonist or antagonist protocols (as indicated) and various reference compounds and inhibitors to titrate specific binding to receptors and transporters. Most enzyme assays (CYPs, kinases, phosphatases, proteases, HDACs) used recombinant protein and specific substrates (fluorescence mostly, some colorimetric and radioactive) and inhibitors, followed by a biochemical separation of substrate and product. All assays for the biochemical HTS were initially run in duplicate at a single concentration (10 uM for CYP450 assays and 25 uM for all others). Assay-chemical combinations meeting a pre-defined threshold (e.g., 30% inhibition and other criteria defined below) were then run in singleton concentration-response format with maximum concentration of 20 uM for CYPs and 50 uM for all others. Each assay was run with positive and negative controls, and concurrent controls on every plate. The follow-up (secondary) screen tested active chemical-pairs in concentration series, as well as a few additional assays not tested in the primary screen, some selected negative inactives, and several cases re-run in the concentration series for confirmatory purposes.

human Interleukin-1 Receptor-Associated Kinase 4 (IRAK4), IRAK4 (gene 51135), sequence (Q9NWZ3 whole entry, looked up): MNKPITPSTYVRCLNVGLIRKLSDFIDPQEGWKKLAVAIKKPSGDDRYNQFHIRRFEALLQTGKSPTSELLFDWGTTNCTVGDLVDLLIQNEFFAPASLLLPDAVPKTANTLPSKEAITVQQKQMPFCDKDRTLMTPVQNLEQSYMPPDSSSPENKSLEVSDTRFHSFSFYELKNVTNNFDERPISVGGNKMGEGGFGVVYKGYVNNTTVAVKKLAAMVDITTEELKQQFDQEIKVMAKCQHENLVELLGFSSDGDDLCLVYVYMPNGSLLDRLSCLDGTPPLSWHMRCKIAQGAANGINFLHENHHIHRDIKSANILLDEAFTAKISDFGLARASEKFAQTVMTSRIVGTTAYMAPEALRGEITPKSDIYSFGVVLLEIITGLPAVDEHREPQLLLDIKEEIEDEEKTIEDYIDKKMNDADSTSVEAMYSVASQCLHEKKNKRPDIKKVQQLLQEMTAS

Row | SMILES | outcome
1 | Cc1ccc(N=CN(C)C=Nc2ccc(C)cc2C)c(C)c1 | inactive
2 | CNC(=S)S | inactive
3 | COP(=S)(OC)Oc1ccc([N+](=O)[O-])cc1 | inactive
4 | CCCCNC(=O)OCC#CI | inactive
5 | CCOC(=O)C(Cl)Cc1cc(-n2nc(C)n(C(F)F)c2=O)c(F)cc1Cl (stereo not given) | inactive
